# Sampled rows, rich in hits. Any-hit rate of the full collection: about 1.4%.
# Rango dissoc inh – prevents RanGTP from dissociating the Rango-importin beta complex. actives 0.071% (n = 340,000). O95149+P62826. AID 540253. Biochemical FRET Rango-importin beta, RanGTP-induced dissociation. Potency, µM (doses to about 46.1 µM), without a hit: at the top dose activity change, negative = inhibition; note: potency is the fitted concentration of half-maximal effect; % of control where 0% means no effect; nearly all actives have a fitted effect of over 45% in size
#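 Rango (0.1 uM)–importin beta (0.25 uM) complex; RanGTP-RCC1 trigger; 45 min RT; CFP/YFP FRET read.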
# CCT modulator – changes cytosolic chaperonin activity. activity change, % (no concentration beside the values), hits read low. purified chaperonin ATPase assay, HTRF ADP detection, 30 min. AID 651819. actives 0.3% (n = 360,000); in the data active = activity change below about -30%; note: % is set by controls: 0 for no effect and ±100 for the full control effect
#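 We incubate TRiC, 40 or 20 nM final, with library compounds at 76 uM and 10 uM ATP for 30 min at 37 °C. ADP formed is detected with Transcreener HTRF reagents after 30 min at room temperature.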
# hERG WT inh – inhibitors of human wildtype KCNH2 potassium channel | Q12809 | AID 720551 | U2OS, BacMam KCNH2, thallium flux FluxOr; active compounds read low | actives 0.37% (n = 340,000) | activity change, % at 1.84 µM;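 active = maximum activity change below -70%; inconclusive = maximum activity change between -70% and -50%; inactive = maximum activity change above -50%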; note: % is set by controls: 0 for no effect and ±100 for the full control effect
# Target sequence (Q12809 whole entry, looked up): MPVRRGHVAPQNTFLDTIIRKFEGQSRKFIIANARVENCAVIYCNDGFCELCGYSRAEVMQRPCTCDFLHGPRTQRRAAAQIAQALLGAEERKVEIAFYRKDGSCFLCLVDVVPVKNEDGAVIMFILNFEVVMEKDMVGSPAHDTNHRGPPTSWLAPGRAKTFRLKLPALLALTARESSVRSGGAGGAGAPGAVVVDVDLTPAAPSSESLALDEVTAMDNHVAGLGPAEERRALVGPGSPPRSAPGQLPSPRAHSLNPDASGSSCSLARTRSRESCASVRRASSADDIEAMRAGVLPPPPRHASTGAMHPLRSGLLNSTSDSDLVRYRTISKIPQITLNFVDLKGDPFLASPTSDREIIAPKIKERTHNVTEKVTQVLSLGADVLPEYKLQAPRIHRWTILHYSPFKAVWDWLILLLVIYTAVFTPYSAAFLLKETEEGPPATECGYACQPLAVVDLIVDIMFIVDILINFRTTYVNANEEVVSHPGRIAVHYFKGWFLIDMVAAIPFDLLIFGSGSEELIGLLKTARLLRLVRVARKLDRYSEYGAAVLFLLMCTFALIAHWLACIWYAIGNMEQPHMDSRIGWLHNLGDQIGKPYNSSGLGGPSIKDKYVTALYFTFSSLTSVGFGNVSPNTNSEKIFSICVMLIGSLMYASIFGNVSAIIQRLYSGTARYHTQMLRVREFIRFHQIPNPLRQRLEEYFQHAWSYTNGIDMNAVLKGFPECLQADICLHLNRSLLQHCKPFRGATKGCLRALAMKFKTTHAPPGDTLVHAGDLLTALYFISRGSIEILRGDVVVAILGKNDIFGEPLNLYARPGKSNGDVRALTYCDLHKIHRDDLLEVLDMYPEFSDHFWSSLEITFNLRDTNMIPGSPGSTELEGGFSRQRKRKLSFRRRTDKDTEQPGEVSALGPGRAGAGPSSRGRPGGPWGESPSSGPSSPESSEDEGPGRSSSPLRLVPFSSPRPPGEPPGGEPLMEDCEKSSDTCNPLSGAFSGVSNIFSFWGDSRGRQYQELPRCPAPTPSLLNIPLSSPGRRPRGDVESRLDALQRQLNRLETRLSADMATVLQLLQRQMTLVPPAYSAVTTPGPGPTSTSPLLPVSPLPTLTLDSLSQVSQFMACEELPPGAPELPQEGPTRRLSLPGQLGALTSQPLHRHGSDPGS
#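 U2OS cells transduced with wild-type KCNH2 virus are loaded with FluxOr dye for 45 min, and thallium flux is measured in kinetic reads before and after stimulation buffer. Rate constants are normalized to DMSO controls.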
# MmCpn inh – inhibitors of Methanococcus maripaludis chaperonin TRiC (MmCpn). purified Mm-Cpn ATPase, ADP Transcreener TR-FRET. Potency, µM (highest dose often 76.9 µM), for the others: at the highest dose activity, negative = inhibition, hits mostly inhibitors. actives 0.031% (n = 330,000). AID 504842; active = well fitted inhibition curve with a large enough effect; inconclusive = small, poorly fitted or top-dose-only effect; note: potency is the fitted concentration of half-maximal effect; % is set by controls: 0 for no effect and ±100 for the full control effect; nearly all actives have a fitted effect of over 80% in size
#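 Inhibition of chaperonin ATP hydrolysis is measured as reduced ADP production, detected by competitive TR-FRET in which signal falls with ADP. Final enzyme 25 nM and ATP 10 uM, reacted 30 min at 37°C.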
# KCNH2 3.1 inh – KCNH2 3.1 (human) potassium channel inhibition; activity change, % (tested at about 1.8 µM); actives 0.95% (n = 340,000); U2OS KCNH2 3.1, thallium flux FluxOr; active compounds read low;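 active = maximum activity change below -70%; inconclusive = maximum activity change from -70% to -50%; inactive = maximum activity change above -50%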;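 note: thallium influx rate constant from kinetic fluorescence after stimulation buffer; % is set by controls: 0 for no effect and ±100 for the full control effect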
#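 Measured as rate of thallium-driven FluxOr signal in transduced U2OS cells carrying the 3.1 channel, read kinetically for 2 min upon stimulation; values are rate constants scaled to DMSO control wells.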
# Rango complex inh – prevents formation of the Rango-importin beta complex. Rango CFP/YFP FRET sensor + importin beta, 45 min. Potency, µM (titrated, usually from 92.2 µM), for the others: at the highest dose inhibition of complex formation. actives 0.031% (n = 340,000);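 note: potency is the fitted concentration of half-maximal effect; 0% = DMSO wells and 100% = buffer wells lacking importin beta; nearly all actives have a fitted effect of over 15% in size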
#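 FRET biosensor Rango (snurportin 1 IBB between N-terminal EYFP and C-terminal Cerulean), 50 nM in PBS/1 mM DTT/0.02% Tween-20/0.1% BSA, preincubated 5 min RT with compound; 0.125 microM importin beta added, 45 min RT, CFP/YFP FRET ratio read.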
# * = called active by the depositor; u = inconclusive; x = no result shown. Unless noted, calls come from the whole dose curve.
SMILES,Rango dissoc inh,CCT modulator,hERG WT inh,MmCpn inh,KCNH2 3.1 inh,Rango complex inh
Cc1ccsc1C(=O)C1CCCN(Cc2cc(F)ccc2-n2cccn2)C1 (centres undefined),2%,2,0,0%,-81*,-3%
CCc1ccc2oc(C(=O)NC3CCS(=O)(=O)C3)cc(=O)c2c1 (centres undefined),-3%,-1,14,-2%,17,0%
S=c1[nH]nc(COc2ccccc2)n1/N=C/C=C/c1ccccc1,2%,-87*,19,0%,-14,-2%
O=C(CCc1nc2ccccc2c(=O)[nH]1)N1CCN(S(=O)(=O)c2cccc(F)c2)CC1,2%,3,6,1%,-2,1%
Cc1ccc(S(=O)(=O)c2ccc([N+](=O)[O-])o2)cc1,-6%,0,-22,x,28,6%
Cc1cc(C)c2c(CN3CCN(Cc4ccc5c(c4)OCO5)CC3)cc(=O)oc2c1C,0%,-2,24,1%,-92*,1%
CC(C)c1ccc(NC(=O)C2CCN(C(=O)[C@@H]3Cc4ccccc4CN3)CC2)cc1,59%,-4,-17,3%,-88*,0%
Cc1ccc(C(=O)CNc2ccc(Cl)cc2)cc1,13%,1,13,-1%,-79*,-3%
Cc1cccc2c1Sc1ccc(Cl)cc1CC2N1CCNCC1 (centres undefined),-9%,0,-2,x,-11,4%
O=C(c1ccccc1)c1ccc(OCCCN2CCCC2)cc1,-5%,-3,19,0%,-7,1%
COC(=O)CCCC1=CC2=CC(=O)C(C)(OC(=O)c3cccs3)C(=O)C2=CN1C1CC1 (centres undefined),-7%,1,-6,0%,-11,-3%
CCOc1cccc(N2CCN(CCNC(=O)Nc3ccc(C)cc3)CC2)c1C,-8%,0,6,-6%,-93*,-2%
CN1CCN(CCOc2ccc(-c3ccccc3)cc2)CC1,-23%,0,29,-2%,-27,0%
Cc1cc(Cl)c2oc(C(=O)N3CCN(c4ccncc4)CC3)c(C)c2c1,-19%,-3,-138*,x,3,0%
CC(C)=CC(=O)Nc1c(C)cc(C)cc1Cl,14%,-5,7,-2%,2,-1%
CCOc1ccc(N(C(C)=O)c2nc(C)cc(C)c2C#N)cc1,12%,1,1,-2%,-18,1%
CCOc1ccc(N(CC(=O)NC2CCCCC2)C(=O)CCC(=O)Nc2nccs2)cc1,4%,-2,5,-1%,-91*,4%
CCOc1ccc(C(=O)Nc2cccc(-c3nc4ccccc4[nH]3)c2C)cc1[N+](=O)[O-],8%,-7,-6,-1%,-78*,-1%
COc1ccc2c(c1)O/C(=C\c1sccc1C)C2=O,10µM*,1,3,1%,-5,u
CCOC(=O)C(CC)(CC)C(=O)/C=C/c1cccc(Br)c1,14%,-2,-9,x,-4,1%
O=C(NC1CCCC1)C(c1ccsc1)N(C(=O)Cc1cccs1)c1ccc(F)cc1 (centres undefined),0%,1,-7,3%,-76*,2%
Cc1ccn2c(NC3CCCCC3)c(-c3cccc(-c4cccc(Cl)c4)c3)nc2c1,8%,-1,x,-1%,x,u
CC(C)(C)C(=O)Nc1cc(NC(=O)C(C)(C)C)cc(C(=O)Nc2cc(C(=O)O)cc(C(=O)O)c2)c1,3%,-6,1,0%,9,4%
O=C(CCCC(=O)N1CCN(c2ccc([N+](=O)[O-])cc2)CC1)c1ccccc1,-8%,-1,-88*,2%,-95*,-1%
O=C(CSc1nncn1-c1ccccc1F)NC1CCCCC1,-7%,1,-3,1%,-118*,3%
CO/N=C/c1ccc(N2CCN(C(=O)c3ccc(C)cc3)CC2)c([N+](=O)[O-])c1,1%,1,-10,-2%,-98*,0%

# Assay outcomes (PubChem BioAssay)
